Test [1] deals with Glutathione peroxidase 1 (Homo sapiens) (UniProt P07203). In words: Primary qHTS Assay for Inhibitors of Recombinant Selenoprotein Glutathione Peroxidase 1 (GPX1) (AID 1845191). Also: nearly all actives have a fitted effect of over 65% in size. A digest of the protocol:
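GR-coupled readout: NADPH consumption tracked by fluorescence, ex 340/em 450 nm, at t=0 and after 15 min at RT. Final mix 10 nM GPX1, 1 mM GSH, 0.5 mM CHP, 0.5 mM NADPH, 100 nM GR, 0.01% BSA, following 30 min enzyme–compound preincubation.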

The target of test [2] is Phospholipid hydroperoxide glutathione peroxidase GPX4 (Homo sapiens) (UniProt P36969). In words: Primary qHTS Assay for Inhibitors of Recombinant Selenoprotein Glutathione Peroxidase 4 (GPX4) (AID 1845192). Also: nearly all actives have a fitted effect of over 65% in size. The method, boiled down: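 Steps: GPX4 plus compound, 30 min RT; add GR/GSH/NADPH master mix; start with cumene hydroperoxide; read 340/450 nm fluorescence at 0 and 15 min. Finals were 200 nM GPX4, 1 mM GSH, 0.5 mM CHP, 0.5 mM NADPH, 100 nM GR.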
Chain of Phospholipid hydroperoxide glutathione peroxidase GPX4 (Homo sapiens) (P36969 whole entry, looked up): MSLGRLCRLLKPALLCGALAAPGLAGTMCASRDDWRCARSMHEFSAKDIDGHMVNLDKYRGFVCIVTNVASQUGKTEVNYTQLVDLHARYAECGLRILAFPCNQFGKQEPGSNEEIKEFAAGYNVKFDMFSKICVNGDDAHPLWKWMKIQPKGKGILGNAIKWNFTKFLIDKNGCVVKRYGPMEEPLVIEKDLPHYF
(In general: qHTS replaces the single test concentration by a dilution series.)

Test [3] has as its target Luciferin 4-monooxygenase (Photinus pyralis) (UniProt P08659). Briefly: Primary firefly luciferase (FLuc) qHTS assay for identification of artifact compounds. (AID 1845220). Also: nearly all actives have a fitted effect of over 60% in size. Also: potency is read from the fitted curve at half-maximal effect. A digest of the protocol:
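Enzymatic FLuc inhibition assay: compounds pre-exposed to luciferin/ATP (10 uM each) for 15 min, then purified P. pyralis enzyme at 10 nM added. Read-out: luminescence at 5 min.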

Test [4] is described as follows: Viability counterscreen for antagonist of constitutive androstane receptor (CAR) against the NCATS DSHEA and TCM libraries (AID 1794837).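 Also: compound exposure lasted 24 h before viability reading.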 The method, boiled down: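 Cells: HepG2 line carrying CYP2B6 reporter and hCAR, seeded and attached 5 h. Then pin-transferred test substances plus agonist CITCO at 48 uM final; 24 h incubation; fluorogenic viability reagent, 1 h.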
(In general: The purpose of a counterscreen is to sort out artefacts and off-target activity.)

Test [5] can be described thus: Viability counterscreen for agonist of constitutive androstane receptor (CAR) against the NCATS DSHEA and TCM libraries (AID 1794838).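 Also: HepG2 cells with CYP2B6 reporter and hCAR plus 0.75 µM PK11195 antagonist.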 The method, boiled down:
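Cell health was measured as CellTiter-Fluor signal in HepG2-CYP2B6-hCAR cells treated for 24 h with substances alongside the hCAR antagonist PK11195 (0.75 uM final).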

For test [6], the target named is Nuclear receptor subfamily 1 group I member 3 (Homo sapiens) (UniProt Q14994). In words: Primary qHTS for agonist of constitutive androstane receptor (CAR) against the NCATS DSHEA and TCM libraries (AID 1794839).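 Also: HepG2 cells expressing human CAR with a CYP2B6 reporter plus PK11195 antagonist; luciferase reporter luminescence read with ONE-Glo.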 A digest of the protocol: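 qHTS, agonist mode: HepG2-CYP2B6-hCAR, 2,500 cells/well, 5 h attach; cpds + PK11195 0.75 µM final; 24 h, 37 °C, 5% CO2. Readouts: CellTiter-Fluor (405/540 nm), then ONE-Glo luminescence.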
Chain of Nuclear receptor subfamily 1 group I member 3 (Homo sapiens) (Q14994 whole entry, looked up): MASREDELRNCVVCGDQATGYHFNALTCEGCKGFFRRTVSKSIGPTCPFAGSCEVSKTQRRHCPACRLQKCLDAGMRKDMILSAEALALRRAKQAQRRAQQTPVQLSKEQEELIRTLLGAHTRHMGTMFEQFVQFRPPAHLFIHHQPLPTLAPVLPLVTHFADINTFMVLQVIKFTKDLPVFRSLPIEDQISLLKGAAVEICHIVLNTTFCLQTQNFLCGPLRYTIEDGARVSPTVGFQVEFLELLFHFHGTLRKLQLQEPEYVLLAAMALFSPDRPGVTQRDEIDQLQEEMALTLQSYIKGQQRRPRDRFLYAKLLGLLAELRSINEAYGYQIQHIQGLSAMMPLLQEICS

The nature of test [7]: HepG2 viability counterscreen (readout 2: ATP content) against the NCATS DSHEA and TCM libraries (AID 1794840). The method, boiled down: (§1)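 Same wells read twice: first fluorescence from cleaved GF-AFC substrate (25 uM final, 30 min, 37C) for live-cell protease, then CellTiter-Glo luminescence after 30 min at room temperature for ATP. HepG2 cells were exposed ~24 h to substances.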

Test [8] is described as follows: HepG2 viability counterscreen (readout 1: protease activity) against the NCATS DSHEA and TCM libraries (AID 1794841).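 Also: cells exposed to compounds for about 24 h before the protease read.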 The method, boiled down: as §1

Inconclusive results are not listed. Where a call stands in place of a potency, no number is given. The source made the active and inactive calls. Calls follow the shape of the dose curve; as a rule, active = well fitted curve in the direction sought with a large enough effect; inconclusive = small, poorly fitted or top-dose-only effect, or another doubt; inactive = no such curve, though single readings can be large; an effect the other way counts as inactive or inconclusive.

Chain of Glutathione peroxidase 1 (Homo sapiens) (P07203 whole entry, looked up): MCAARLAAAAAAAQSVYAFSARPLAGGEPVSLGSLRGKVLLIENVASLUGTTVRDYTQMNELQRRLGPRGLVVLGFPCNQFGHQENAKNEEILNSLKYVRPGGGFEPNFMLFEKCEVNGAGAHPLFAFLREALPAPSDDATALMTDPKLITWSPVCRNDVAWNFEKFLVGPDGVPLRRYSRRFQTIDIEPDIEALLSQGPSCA

For the molecule `CCn1c(C(=O)N(C2CC2)C2CC2)cc2c3c(ncn3C)c(Nc3cc(C)n(C)n3)nc21`, the Potency result in test [1], in test [2] and in test [3] was “inactive” each time.

`O=C(O)C(O)Cc1ccc(O)c(O)c1` (stereo not given): the Potency entry in test [1] and in test [2] was “inactive” in each case.

`COc1cc(O)c2c(c1)C(=O)c1cc(C)cc(O)c1C2=O`: the molecule was called inactive in test [4], in test [5], in test [7] and in test [8]. Further, the Potency result in test [6] is “inactive”.

Take `COc1ccc(-c2coc3cc(O)ccc3c2=O)cc1`: the result in test [7] and in test [8] was inactive.

Take `O=C(NCc1ccncc1)C12C[C@H]3C[C@@H](C1)CC(c1ccc(Cl)cc1)(C3)C2`: the Potency entry in test [1] and in test [2] was “inactive” in each case.

Regarding `C[C@H](NC(=O)c1sccc1OCc1ccc(Cl)cc1)c1ccccc1`, the Potency entry in test [1] and in test [2] was “inactive” throughout.

In the case of `COc1cc(NC(=O)c2ccc(-c3ccc(Cl)cc3)o2)cc(OC)c1`, the Potency result in test [1] and in test [2] was “inactive” in each case.

For the molecule `CC(C)(C)C(=O)Oc1ccc2c(c1)nc(NC(=O)c1cccc([N+](=O)[O-])c1)n2CCCO`, the Potency result in test [1] and in test [2] was “inactive” throughout.

Take `O=C1C[C@@H](c2ccc(O)cc2)Oc2cc(O)cc(O)c21`: the Potency result in test [1] was “inactive”.

Consider `CN1C[C@H]2c3ccccc3Oc3ccc(Cl)cc3[C@@H]2C1`, for which the Potency result in test [1] and in test [2] was “inactive” each time.

Turning to `Cc1ccn(-c2ccc(-c3ncco3)cc2)c(=O)c1-c1ccc2nc(N)ncc2c1`, the Potency entry in test [3] is “inactive”.

Consider `Cc1c(NC(=O)c2ccc(C(C)(C)C)cc2)cccc1-c1cn(C)c(=O)c(Nc2ccc(C(=O)N3CCOCC3)cc2)n1`, for which the Potency result in test [1] and in test [2] was “inactive” each time. Further, the Potency in test [3] is 5.88 µM (active).

As to `CN1[C@@H]2CCC[C@@H]1CC(NC(=O)c1nn(C)c3ccccc13)C2` (stereo not given in full), the Potency entry in test [1] and in test [2] was “inactive” in each case.

As for `CC(C)(C)OC(=O)N[C@H]1CCCCCC=C[C@@H]2C[C@@]2(C(=O)NS(=O)(=O)C2CC2)NC(=O)[C@@H]2C[C@@H](OC(=O)N3Cc4cccc(F)c4C3)CN2C1=O`, the Potency result in test [3] was “inactive”.

(Values after PubChem BioAssay (NCATS).)
